Compound activity deposited in PubChem by National Center for Advancing Translational Sciences (NCATS).
Pf growth 48h = inhibits P. falciparum growth in the first generation, 48 h. P. falciparum luciferase growth in erythrocytes, 48 h. Potency, µM (series often up to 28.7 µM), for inactives: at the top dose activity change, negative = inhibition, hits mostly inhibitors. actives 5.9% (n = 310,000). AID 504832; also: potency is read from the fitted curve at half-maximal effect; % is scaled to controls: 0 for no effect and ±100 for the full control effect
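Luminescence readout; reporter = integrated firefly luciferase in P. falciparum. RBC culture at 2% hematocrit, 0.1% parasitemia final, 37 C/5% CO2; decreased signal taken as growth inhibition.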
Pf growth 96h = P. falciparum growth inhibition at 96 hour, primary screen for plastid delayed-death inhibitors | Potency, µM (series often up to 28.7 µM), for inactives: top-dose activity change, negative = inhibition, usual class: inhibitors | actives 6.9% (n = 320,000) | P. falciparum luciferase reporter growth, 96 h; also: potency is read from the fitted curve at half-maximal effect; % is scaled to controls: 0 for no effect and ±100 for the full control effect
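Luminescence readout: decreased luciferase signal marks inhibited growth of reporter-expressing P. falciparum in infected red cells (2% hematocrit, 0.05% parasitemia final), exposed to compound two generations (96 h, 37 C, 5% CO2).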
Shiga inhibitor = Shiga toxin inhibition; Vero cells, Shiga toxin protein synthesis inhibition reporter; inhibition, % at 38.7 µM; actives 9.2% (n = 290,000); AID 2315; in the data active = inhibition mostly above about 28%, no sharp cut-off; inactive = mostly below about 43%; also: 0% is about no effect
CHX counter = affects cycloheximide protein synthesis inhibition readout, counter-screen; cell reporter, cycloheximide protein synthesis inhibition counterscreen; max response, %; actives 12% (n = 300,000); in the data active = max response mostly above about 13%, no sharp cut-off; inactive = mostly below about 14%; also: read at 38.3 µM for the half of the compounds with a filed dose; 0% is about no effect
NS1 inh = influenza NS1 inhibition | actives 0.4% (n = 270,000) | Potency, µM (series often up to 46.1 µM), without a hit: at the top dose activity, positive = more growth | AID 2326; calls by dose curve; also: potency is read from the fitted curve at half-maximal effect; actives are rising curves; nearly all actives have a fitted effect of over 50% in size
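Compounds were scored for reversing the slow growth caused by influenza A NS1 in S. cerevisiae, measured by optical density at 600 nm. Assay medium contained 2% galactose at pH 6.0; NS1-free yeast of the same strain were the positive control.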
Starred values were filed as active, the others as inactive; [ ] = another dose, or the depositor's remark. Sampled rows, rich in hits. Any-hit rate of the full collection: about 21%. Unless noted, calls follow the shape of the dose curve; as a rule, active = well fitted inhibition curve with a large enough effect; inconclusive = small, poorly fitted or top-dose-only effect, or another doubt; inactive = no such curve, though single readings can be large or run the other way.

For Cc1ccsc1-c1nc(CN(C)C(C2CC2)C2CC2)c(C)o1 the results were Pf growth 48h inconclusive, Pf growth 96h inconclusive, Shiga inhibitor -6, CHX counter -3 and NS1 inh -2%.
For Nc1ccc2c(c1Cl)C(=O)c1ccc(N)c(Cl)c1C2=O the results were Pf growth 48h 103%, Pf growth 96h 122%, Shiga inhibitor 70*, CHX counter 34* and NS1 inh 6%.
Screening Cc1nnc(SCC(=O)Nc2cc(C(F)(F)F)ccc2N2CCOCC2)o1 returned Pf growth 48h -7%, Shiga inhibitor -8, CHX counter 1 and NS1 inh -3%.
Screening Cc1ccc(/C=N/NC(=O)CN2CCN(Cc3ccccc3)CC2)o1 returned Pf growth 48h 12%, Pf growth 96h 8%, Shiga inhibitor -4, CHX counter -2 and NS1 inh 0%.
Cn1c(=O)n(CCc2ccccc2)c(=O)c2c1nc1n2CCN1Cc1ccco1 was read as Pf growth 48h 8.3µM*, Pf growth 96h 5.2µM*, Shiga inhibitor 55, CHX counter 24 and NS1 inh -73%.
O=C(Nc1ccccc1)C1CC2CCC1C2 (centres undefined) was read as Pf growth 48h -16%, Pf growth 96h 4%, Shiga inhibitor 22, CHX counter 12 and NS1 inh 9%.
Clc1nc(-c2n[nH]nc2Cl)n[nH]1 was read as Pf growth 48h 11%, Pf growth 96h -17%, Shiga inhibitor 10, CHX counter -2 and NS1 inh 6%.
CCN(Cc1cnn(C)c1)C(=O)c1ccc2nc(Cc3cccc(Cl)c3)oc2c1 was read as Pf growth 48h inconclusive, Pf growth 96h inconclusive, Shiga inhibitor 9, CHX counter 9 and NS1 inh -2%.
For CC(C)(C)NC(=O)NCC1CCCC1NC(=O)NC(C)(C)C (centres undefined) the results were Pf growth 48h -3%, Pf growth 96h 33%, Shiga inhibitor -8, CHX counter -6 and NS1 inh -2%.
`OCCCCNCc1ccc(OCc2ccc(Cl)cc2)cc1` gave Pf growth 48h inconclusive, Pf growth 96h 15µM*, Shiga inhibitor 29, CHX counter -2 and NS1 inh -15%.
Cc1nc(Nc2cccc(O)c2)c2oc3ccccc3c2n1 was read as Pf growth 48h -19%[0.00184 µM], Pf growth 96h -18%, Shiga inhibitor 52*, CHX counter 42* and NS1 inh 1%.
For CCOc1ccc(C(C(=O)NC2CCCCC2)N(C(=O)c2ccccn2)c2cccnc2)cc1 (centres undefined) the results were Pf growth 48h 10µM*, Pf growth 96h 15µM*, Shiga inhibitor -10, CHX counter 3 and NS1 inh 4%.
`Cc1ccccc1S(=O)(=O)Cc1ccc(C(=O)NC2CCCCC2C)o1` (centres undefined) gave Pf growth 48h 6%, Pf growth 96h inconclusive, Shiga inhibitor -5, CHX counter 0 and NS1 inh 5%.
`C[C@@H]1CC[C@H]2[C@@H](C)C(=O)O[C@@H]3O[C@@]4(C)CC[C@@H]1[C@]32OO4` gave Pf growth 48h 0.0033µM*, Pf growth 96h 0.0033µM*, Shiga inhibitor -1, CHX counter -1 and NS1 inh -68%.
CCOC(=O)Cc1csc(NC(=O)c2c(-c3ccccc3)noc2C)n1 was read as Pf growth 48h -22%, Shiga inhibitor -16, CHX counter -3 and NS1 inh -5%.
Screening CCNC(=O)NC(=O)COC(=O)CCc1nc(=O)c2ccccc2n1C returned Pf growth 48h 23%, Pf growth 96h 64%[5.75 µM], Shiga inhibitor -7 and CHX counter -1.
`O=C(NC1CCCCC1)c1ccc(-c2ccccc2[N+](=O)[O-])o1` gave Pf growth 48h 156%, Pf growth 96h -26%, Shiga inhibitor 105*, CHX counter 44* and NS1 inh -45%.
`CN1c2ccccc2C(C)(C)C12C=Nc1c(ccc3ccccc13)O2` (centres undefined) gave Pf growth 48h inconclusive, Pf growth 96h inconclusive, Shiga inhibitor 99*, CHX counter 27* and NS1 inh -36%.
`CC(=O)Nc1ccc(S(=O)(=O)Nc2nc3ccccc3nc2Nc2ccc(O)cc2)cc1` gave Pf growth 48h 20%, Pf growth 96h 4%, Shiga inhibitor 8, CHX counter -1 and NS1 inh -2%.
Screening O=C(CSc1cn[nH]n1)Nc1nc2ccccc2s1 returned Pf growth 48h 47%, Pf growth 96h 4%, Shiga inhibitor 53*, CHX counter 27* and NS1 inh 8%.
For CCN(CC)S(=O)(=O)c1ccc(N2CCCC2)c(NC(=O)Cc2ccccc2)c1 the results were Pf growth 48h inconclusive, Pf growth 96h inconclusive, Shiga inhibitor -3, CHX counter -4 and NS1 inh -7%.
Screening COc1ccc(CC(=O)NCc2n[nH]c(=S)n2-c2ccccc2OC)cc1 returned Pf growth 48h -2%, Pf growth 96h -16%, Shiga inhibitor 18 and CHX counter 2.
CCN(C(=O)c1cc2ccccc2oc1=O)c1cccc(C)c1 was read as Pf growth 96h inconclusive, Shiga inhibitor 78*, CHX counter 53* and NS1 inh 3%.
Screening COCCN1CCN(C(=O)c2ccc3nc(Cc4ccccc4F)oc3c2)CC1 returned Pf growth 48h -3%, Pf growth 96h inconclusive, Shiga inhibitor 15, CHX counter 9 and NS1 inh 1%.
COc1ccc(C(=O)Nc2ccnn2C2CCN(C(C)CSC)CC2)cc1 (centres undefined) was read as Pf growth 48h 14%, Pf growth 96h 2.9µM*, Shiga inhibitor -3, CHX counter -3 and NS1 inh 5%.
For CCOc1ccc(-c2nnc(Nc3ccc(OC)c(C(=O)N4CCCCC4)c3)c3ccccc23)cc1 the results were Pf growth 48h 4.1µM*, Pf growth 96h 1.2µM*, Shiga inhibitor -5, CHX counter -3 and NS1 inh -6%.
`COc1ccccc1C(CNC(=O)CNC(=O)c1ccc(C)c(C)c1)N1CCCC1` (centres undefined) gave Pf growth 48h -28% and Pf growth 96h inconclusive.
Screening CCOC(=O)c1c(-c2ccccc2)csc1NC(=O)c1nn(CC)cc1Br returned Pf growth 48h 13µM*, Shiga inhibitor 9, CHX counter -1 and NS1 inh 8%.
COc1ccc(/C=C/c2c([N+](=O)[O-])c(=O)n(C)c(=O)n2C)c(OC)c1 was read as Pf growth 48h inconclusive, Pf growth 96h 2%, Shiga inhibitor 3 and CHX counter 3.
Screening CCc1ccc(NC(=O)c2onc(C)c2Cl)cc1 returned Pf growth 96h 25%, Shiga inhibitor 56*, CHX counter 59* and NS1 inh -19%.
For Cc1[nH]n(-c2ccccc2)c(=O)c1C1(C(F)(F)F)C(=O)N(c2ccc(F)cc2)C2=C1C(=O)CC(C)(C)C2 (centres undefined) the results were Pf growth 48h inconclusive, Shiga inhibitor -16, CHX counter 3 and NS1 inh 6%.
`Nc1nc2ccc(OC(F)(F)F)cc2s1` gave Pf growth 48h 47%, Pf growth 96h inconclusive, Shiga inhibitor 67*, CHX counter 59* and NS1 inh -42%.
`COc1ccccc1CNC(=O)C1CCN(S(=O)(=O)c2cccc([N+](=O)[O-])c2)CC1` gave Pf growth 48h -4%, Pf growth 96h 9%, Shiga inhibitor -5, CHX counter -2 and NS1 inh -12%.
